# An excerpt weighted towards active compounds, which were near 1.7% of everything screened.
# CFTR F508del cor: CFTR F508del correction in bronchial cells; activity (quench increase), % at 7.58 µM; CFBE cells, YFP halide quenching; stimulated with forskolin plus potentiator P3; % fluorescence drop versus neutral controls; actives 0.36% (n = 350,000);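 active = mean added fluorescence quench of at least 8% versus neutral control, with both replicates also reaching 8%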;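 also: cells transiently co-express mutant CFTR-F508del with the halide-sensitive YFP; corrector assay measuring rescue of mutant channel to the surface after 24 h compound exposure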
# Vif imaging: HIV Vif inhibition; actives 0.35% (n = 340,000); inhibition, % at 7.49 µM; HEK293T cells, Vif self-association by quenched fluorescence, imaging, 24 h; AID 602346; in the data active = inhibition above about 50%, passing the limit was not always enough
# FGF22 binding: binders of recombinant human FGF22 by thermal shift | Q9HCT0 | SYPRO orange fluorescence; percent of sucrose octasulfate shift, DMSO zero | activity (Tm shift, normalised), % at 9.99 µM | actives 1.5% (n = 340,000);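 active = mean Tm shift, scaled 0 neutral to 100 positive control, at about 1.3% or above, every replicate too, limit read from the data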
# Target sequence (Q9HCT0 whole entry, looked up): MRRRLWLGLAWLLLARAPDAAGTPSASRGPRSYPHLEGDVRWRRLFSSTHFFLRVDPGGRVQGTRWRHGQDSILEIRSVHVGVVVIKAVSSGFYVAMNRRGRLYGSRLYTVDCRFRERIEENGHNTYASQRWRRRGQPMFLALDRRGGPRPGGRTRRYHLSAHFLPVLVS
# * marks the source's active call; other numbers are inactive results; u = inconclusive; x = not tested or not shown.
SMILES,CFTR F508del cor,Vif imaging,FGF22 binding
O=C(Nc1ccccc1)OCCN1CCN(Cc2ccccc2)CCC1=O,-2,2,0
C[C@@H]1CN([C@H](C)CO)C(=O)c2cc(NC(=O)CCC(F)(F)F)ccc2O[C@@H]1CN(C)S(=O)(=O)c1cn(C)cn1,1,x,0
Cc1ccc(S(=O)(=O)N(C)C[C@@H]2OCCCC[C@H](C)Oc3ccc(NS(=O)(=O)c4cn(C)cn4)cc3C(=O)N([C@H](C)CO)C[C@H]2C)cc1,2,x,0
CCCCCOc1ccc(Br)cc1/C(C)=N/NC1=NCCN1,x,75*,x
COc1ccc(N2C(=O)CC(Sc3nc4ccccc4s3)C2=O)cc1 (configuration not stated),-7,14,0
CCNC(=O)[C@@H]1[C@@H](CO)[C@@H]2Cn3c(ccc(-c4cccc(F)c4)c3=O)[C@H]1N2C(=O)c1cnccn1,-5,x,0
CCOc1ccc(NC(=O)CSc2nnc(Cn3cnc([N+](=O)[O-])n3)n2CC)cc1,-1,13,43*
Cc1cc(C(=O)COC(=O)C23CC4CC(CC(O)(C4)C2)C3)c(C)n1-c1c(C)n(C)n(-c2ccccc2)c1=O,2,-7,0
Cc1cccc(C)c1NC(=O)CN1C(=O)S/C(=C\c2cccn2C)C1=O,x,1,x
C[C@@H]1CN([C@@H](C)CO)C(=O)c2cc(NC(=O)c3ccncc3)ccc2O[C@H]1CN(C)S(=O)(=O)c1ccc(F)cc1,-1,x,0
O=C(O)CSCc1nc2ccccc2[nH]1,0,-2,44*
C[C@H]1CN([C@@H](C)CO)C(=O)c2cccc(NC(=O)C3CC3)c2O[C@H]1CN(C)Cc1ccc2c(c1)OCO2,1,x,0
Nc1ncnc2c1ncn2[C@@H]1O[C@H](COP(=O)(O)O)[C@@H](O)[C@H]1O,1,106*,0
C[C@@H]1CCCCO[C@@H](CN(C)C(=O)C2CCCCC2)[C@H](C)CN([C@@H](C)CO)C(=O)c2cc(NC(=O)Nc3ccccc3)ccc2O1,2,x,0
CCOC(=O)c1nc(C)sc1-c1ccnn1S(=O)(=O)c1ccc(Cl)cc1Cl,0,-14,0
COc1ccccc1C(=O)N1C[C@@H]2[C@H](c3ccccc31)[C@H](CO)N2C(=O)Cc1cccnc1,2,x,0
CC(=O)c1ccc(NC(=O)C(C)N(C)CC(=O)Nc2ccc(Cl)cc2)cc1 (configuration not stated),-2,-1,44*
CCC(=O)N[C@H]1CC[C@H](CC(=O)NCC2CCCCC2)O[C@@H]1CO,0,x,0
Cc1nnc2ccc(-c3ccc(NS(=O)(=O)c4ccc(Cl)s4)cc3)nn12,1,93*,0
O=C(NCCc1c[nH]c2ccccc12)/C(=C/c1ccco1)NC(=O)c1ccco1,-1,1,43*
Cc1cccc(C)c1NC(=O)COn1nnc2ccc(C(F)(F)F)cc21,4,21,0
CCn1ccnc1CNCc1cn(-c2cc(C)ccc2C)nc1-c1ccccc1,2,6,43*
Cc1noc(C)c1COc1ccc(CC(=O)NCc2ccccc2)cc1,u,-2,0
COc1cc(-c2csc(C)n2)ccc1O,x,-2,x
C[C@@H]1CN([C@H](C)CO)C(=O)Cc2cc(NC(=O)Nc3ccc4c(c3)OCO4)ccc2O[C@@H]1CN(C)Cc1ccc(C(F)(F)F)cc1,-3,x,0
SMILES,CFTR F508del cor,Vif imaging,FGF22 binding
Cc1ccc(S(=O)(=O)N(C)C[C@@H]2Oc3ccc(NC(=O)C4CC4)cc3CC(=O)N([C@H](C)CO)C[C@@H]2C)cc1,2,x,0
Cc1ccc(CN2CCN(Cc3cnc(C)s3)CC2CCO)o1 (configuration not stated),-2,-2,44*
COc1cc(CNc2ncnc3c2ncn3[C@H]2CN(CCN3CCOCC3)C[C@@H](CO)O2)cc(OC)c1OC,-5,70*,0
O=C(COC(=O)Cc1ccc(Br)cc1)NC1CC1,-1,6,0
COCC#Cc1cnc2c(c1)C(=O)N([C@@H](C)CO)C[C@H](C)[C@@H](CN(C)C(C)=O)O2,-3,x,0
Cc1ccsc1-c1nc(CN2CCN(C)C(=O)[C@@H]2C)c(C)o1,-5,1,0
Clc1ccccc1CNCc1ccncc1,-1,-3,43*
NC(=O)c1cc(C(=O)c2cccc(Cl)c2Cl)c[nH]1,-1,16,0
CCC(c1nc2ccccc2[nH]1)n1c(-c2ccc3cc[nH]c3c2)nc2ccccc21 (configuration not stated),2,x,1.5*
COc1ccccc1C(=O)/C=C/c1ccc(N2CCCCC2)c([N+](=O)[O-])c1,-4,10,0
C[C@@H]1CCCCO[C@H](CN(C)C(=O)NC2CCCCC2)[C@H](C)CN([C@H](C)CO)C(=O)c2cc(NS(=O)(=O)c3cn(C)cn3)ccc2O1,-2,x,0
Cc1ccc(-n2c(C)nnc2SCC(=O)NNC(=O)c2ccco2)cc1,-4,8,44*
CCOC(=O)Nc1cccnc1Sc1ccc(Cl)cc1,-2,0,0
CNC[C@H]1OCCCC[C@H](C)Oc2ccc(NS(=O)(=O)c3cccs3)cc2C(=O)N([C@@H](C)CO)C[C@@H]1C,0,x,0
Cc1cccc2sc(NC(=O)CN3C(=O)NC4(CCCC4)C3=O)nc12,1,x,0
Cc1occc1C(=O)N/N=C/C=C/c1ccccc1,1,18,43*
CCOCCOC(=O)C(C)Oc1ccc(Oc2ncc(Cl)cc2Cl)cc1 (configuration not stated),0,2,0
O=C(Cc1ccccc1)N1CC2(C1)[C@H](c1ccccc1)[C@H](CO)N2C(=O)Cc1ccccc1,-2,x,0
COc1cccc(NC(=O)N(C)C[C@@H]2Oc3cc(C#Cc4ccccc4)ccc3S(=O)(=O)N([C@@H](C)CO)C[C@@H]2C)c1,2,x,1.4*
Cc1ccc(C)c(C(=O)COC(=O)c2ccc(C)c(S(=O)(=O)N3CCOCC3)c2)c1,3,59*,0
Cn1cccc1/C=C1/SC(=O)N(CC(=O)N2CCCC2)C1=O,-3,-4,43*
O=C(N[C@@H]1CC[C@@H](CC(=O)N2CCN(c3ccccc3)CC2)O[C@H]1CO)c1ccncc1,2,x,1
C[C@H](CO)N1C[C@H](C)[C@H](CN(C)C(=O)Nc2ccccc2)Oc2ccc(NC(=O)Cc3ccccc3)cc2C1=O,0,x,0
NC(=O)c1ccsc1NC(=O)CSc1ccccc1F,-2,-3,x
Cc1ccc(S(=O)(=O)NCc2ccccc2)cc1C(=O)N1CCCCC1,0,7,0
CCCCn1c(N)c(N(CCOC)C(=O)c2cc(CC)c(C)s2)c(=O)[nH]c1=O,3,-4,0
COc1ccccc1NC(=O)N1CC(=O)N2[C@H](CO)[C@H](c3ccc(-c4ccccc4)cc3)[C@@H]2C1,-4,x,x
C[C@H]1CN([C@@H](C)CO)C(=O)c2cc(C#Cc3ccncc3)cnc2O[C@H]1CN(C)C(=O)c1ccccc1F,2,x,0

# Assay outcomes deposited in PubChem BioAssay by Broad Institute.
